Measurements from PubChem BioAssay (Tox21).
Records with an inconclusive call do not appear. Active and inactive are the calls of the source. Unless noted, calls come from the whole dose curve; as a rule, active = well fitted curve in the direction sought with a large enough effect in the repeat runs; inconclusive = weak or mixed curves; inactive = no such curve, though single readings can be large; an effect the other way counts as inactive or inconclusive.

Experiments:
[1] = molecular target: Progesterone receptor (Homo sapiens) (UniProt P06401); assay: qHTS assay to identify small molecule agonists of the progesterone receptor (PR) signaling pathway (AID 1346784; calls by dose curve; note: nearly all actives have a fitted effect of over 30% in size)
Chain of Progesterone receptor (Homo sapiens) (P06401 whole entry, looked up): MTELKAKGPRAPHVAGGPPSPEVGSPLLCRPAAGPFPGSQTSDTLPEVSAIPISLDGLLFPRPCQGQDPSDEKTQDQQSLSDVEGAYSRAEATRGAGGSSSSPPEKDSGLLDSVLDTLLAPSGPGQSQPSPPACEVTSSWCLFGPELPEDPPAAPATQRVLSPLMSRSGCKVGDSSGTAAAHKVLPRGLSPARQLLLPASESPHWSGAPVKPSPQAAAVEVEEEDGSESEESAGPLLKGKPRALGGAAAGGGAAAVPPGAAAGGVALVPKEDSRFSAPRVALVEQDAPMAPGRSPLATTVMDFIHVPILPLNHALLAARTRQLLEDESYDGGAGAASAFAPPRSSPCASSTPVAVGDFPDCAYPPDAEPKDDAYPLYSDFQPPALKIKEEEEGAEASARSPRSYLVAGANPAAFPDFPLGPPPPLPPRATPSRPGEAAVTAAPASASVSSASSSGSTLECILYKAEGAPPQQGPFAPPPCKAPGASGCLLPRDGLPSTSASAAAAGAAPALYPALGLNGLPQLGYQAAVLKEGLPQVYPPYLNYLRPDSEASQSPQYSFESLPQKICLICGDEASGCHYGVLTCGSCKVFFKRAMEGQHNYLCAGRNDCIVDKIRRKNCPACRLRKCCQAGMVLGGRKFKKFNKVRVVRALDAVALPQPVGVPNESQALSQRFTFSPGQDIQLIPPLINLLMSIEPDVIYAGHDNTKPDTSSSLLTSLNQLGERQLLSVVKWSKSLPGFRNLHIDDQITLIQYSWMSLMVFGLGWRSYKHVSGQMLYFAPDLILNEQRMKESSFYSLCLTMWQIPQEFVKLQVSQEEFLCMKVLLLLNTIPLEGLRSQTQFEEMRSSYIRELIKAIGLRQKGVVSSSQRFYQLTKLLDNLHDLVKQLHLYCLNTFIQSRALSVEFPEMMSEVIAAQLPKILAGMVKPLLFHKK
Method in brief: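 Cells (PR-UAS-bla HEK 293T, GripTite) were plated in assay medium containing 2% charcoal-stripped FBS and incubated 6 hr. Test compounds in DMSO were added for 16 hr at 37C. FRET substrate was then loaded for 2 hr at room temperature before fluorescence reading.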

[2] = molecular target: Progesterone receptor (Homo sapiens) (UniProt P06401); assay: qHTS assay to identify small molecule antagonists of the progesterone receptor (PR) signaling pathway (AID 1346795; active = well fitted inhibition curve with a large enough effect in the signal ratio in the repeat runs, not every such curve was filed as active; the % refers to the signal ratio)
Method in brief: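 Antagonist mode: compounds tested against 1 nM (final) promegestone stimulation in HEK293T cells expressing PR-UAS-bla reporter, 16 hr at 37C, 5% CO2; beta-lactamase activity detected via B/G FRET substrate after 2 hr at room temperature.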

[3] = qHTS assay to identify small molecule antagonists of the progesterone receptor (PR) signaling pathway - cell viability counter screen (AID 1346798); note: series mostly up to about 92 µM; nearly all actives have a fitted effect of over 50% in size
Method in brief: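 Counter screen for cytotoxicity: viability of PR-UAS-bla HEK293T cells was measured with CellTiter-Glo luminescence following 16 hr compound exposure in the presence of R5020.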

[4] = qHTS assay to identify small molecule agonists of the progesterone receptor (PR) signaling pathway - cell viability counter screen (AID 1346799; calls by dose curve; note: nearly all actives have a fitted effect of over 45% in size)
Method in brief: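 Cells (PR-UAS-bla HEK293T) are plated at 3,000/well in 2% charcoal-stripped FBS medium, rested 6 hr, dosed and incubated 16 hr at 37C. CellTiter-Glo is then added and luminescence measured after 30 min at room temperature.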

[5] = qHTS assay to identify small molecule antagonists of the TGF-beta/Smad signaling pathway - cell viability counter screen (AID 1346824); note: nearly all actives have a fitted effect of over 50% in size
Method in brief: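 Cytotoxicity counter-screen run in the same wells as the beta-lactamase Smad reporter read: CellTiter-Glo luminescence after 30 min at room temperature. HEK 293T SBE-bla cells had 5 hr compound exposure at 37 C with TGF-beta1 (0.25 ng/mL stock).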

[6] = qHTS assay to identify small molecule agonists of the TGF-beta/Smad signaling pathway - cell viability counter screen (AID 1346829); note: top concentration of the series differs between compounds; nearly all actives have a fitted effect of over 45% in size
Method in brief: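 SBE-bla HEK 293T cells plated overnight, compound exposure 5 hr at 37 C. Viability read in the same wells by CellTiter-Glo luminescence after 30 min at room temperature, following the beta-lactamase read.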

[7] = qHTS assay to identify small molecule agonists of the TGF-beta/Smad signaling pathway (AID 1346859; active = well fitted activation curve with a large enough effect in the signal ratio in the repeat runs, not every such curve was filed as active; the % refers to the signal ratio; note: series mostly up to about 77 µM)
Method in brief: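 Reporter line: HEK 293T with stably integrated SBE-controlled beta-lactamase. Compound exposure lasts 5 hr at 37 C and 5% CO2; substrate loading follows for 2 hr at room temperature, with emission read at 460 and 530 nm.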

[8] = Human pregnane X receptor (PXR) small molecule agonists, qHTS cell viability counter screen (AID 1346977); note: nearly all actives have a fitted effect of over 50% in size
Method in brief: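 Cytotoxicity counter screen run in the same wells as the PXR luciferase assay, using PXR-Luc HepG2 cells in charcoal-stripped serum medium. Viability: CellTiter-Fluor fluorescence after 24hr compound treatment.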

[9] = Caspase-3/7 induction in HepG2 cells by small molecules, qHTS assay (AID 1346978); note: nearly all actives have a fitted effect of over 15% in size
Method in brief: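 Caspase-3/7 induction was measured by Caspase-Glo 3/7 luminescence (30 min, room temperature) after a 17 hr compound exposure of wild-type HepG2 cells seeded at 2,000 per well and pre-incubated 5 hr.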

[10] = Caspase-3/7 induction in CHO-K1 cells by small molecules, qHTS cell viability counter screen (AID 1346979); note: nearly all actives have a fitted effect of over 35% in size
Method in brief: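 Cytotoxicity counter screen run in parallel with the caspase-3/7 assay: CHO-K1 cells, 16hr compound treatment at 37C, then CellTiter-Fluor for 1hr before fluorescence reading.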

[11] = Caspase-3/7 induction in CHO-K1 cells by small molecules, qHTS assay (AID 1346980); note: nearly all actives have a fitted effect of over 15% in size
Method in brief: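 Luminescent Caspase-Glo 3/7 read (30min, room temperature) quantified apoptosis induction. Cells were wild-type CHO-K1, treated with compound for 17hr at 37 C and 5% CO2.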

[12] = Caspase-3/7 induction in HepG2 cells by small molecules, qHTS cell viability counter screen (AID 1346981); note: series mostly up to about 92 µM; nearly all actives have a fitted effect of over 30% in size
Method in brief: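 HepG2, WT, 2,000 cells/well; 5 hr pre-incubation 37 C/5% CO2; compound pin-transferred from DMSO; 16 hr exposure; CellTiter-Fluor, 1 hr; fluorescence read.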

[13] = molecular target: Nuclear receptor subfamily 1 group I member 2 (Homo sapiens) (UniProt O75469); assay: Human pregnane X receptor (PXR) small molecule agonists, qHTS assay (AID 1346982); note: nearly all actives have a fitted effect of over 35% in size
Chain of Nuclear receptor subfamily 1 group I member 2 (Homo sapiens) (O75469 whole entry, looked up): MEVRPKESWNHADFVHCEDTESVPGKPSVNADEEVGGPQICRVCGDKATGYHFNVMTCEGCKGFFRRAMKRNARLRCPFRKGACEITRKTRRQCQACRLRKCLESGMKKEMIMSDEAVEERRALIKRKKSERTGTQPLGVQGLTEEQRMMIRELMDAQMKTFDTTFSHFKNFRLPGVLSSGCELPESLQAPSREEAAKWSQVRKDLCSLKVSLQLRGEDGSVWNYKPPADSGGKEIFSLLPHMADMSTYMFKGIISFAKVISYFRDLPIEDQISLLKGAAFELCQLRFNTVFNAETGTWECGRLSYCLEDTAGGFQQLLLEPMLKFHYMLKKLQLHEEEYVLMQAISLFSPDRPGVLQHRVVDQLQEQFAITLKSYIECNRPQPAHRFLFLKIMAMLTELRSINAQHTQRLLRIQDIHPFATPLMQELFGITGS
Method in brief: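 Luciferase signal from ONE-Glo (30 min, room temperature) measured activation of hPXR-driven CYP3A4 reporter expression in PXR-Luc HepG2 cells treated with compounds for 24 hr at 37 C.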

[14] = molecular target: Cytochrome P450 2D6 (Homo sapiens) (UniProt P10635); assay: Cytochrome P450 Family 2 Subfamily D Member 6 (CYP2D6) small molecule antagonists: luciferase reporter qHTS assay (AID 1671196); note: series mostly up to about 120 µM; nearly all actives have a fitted effect of over 50% in size
Chain of Cytochrome P450 2D6 (Homo sapiens) (P10635 whole entry, looked up): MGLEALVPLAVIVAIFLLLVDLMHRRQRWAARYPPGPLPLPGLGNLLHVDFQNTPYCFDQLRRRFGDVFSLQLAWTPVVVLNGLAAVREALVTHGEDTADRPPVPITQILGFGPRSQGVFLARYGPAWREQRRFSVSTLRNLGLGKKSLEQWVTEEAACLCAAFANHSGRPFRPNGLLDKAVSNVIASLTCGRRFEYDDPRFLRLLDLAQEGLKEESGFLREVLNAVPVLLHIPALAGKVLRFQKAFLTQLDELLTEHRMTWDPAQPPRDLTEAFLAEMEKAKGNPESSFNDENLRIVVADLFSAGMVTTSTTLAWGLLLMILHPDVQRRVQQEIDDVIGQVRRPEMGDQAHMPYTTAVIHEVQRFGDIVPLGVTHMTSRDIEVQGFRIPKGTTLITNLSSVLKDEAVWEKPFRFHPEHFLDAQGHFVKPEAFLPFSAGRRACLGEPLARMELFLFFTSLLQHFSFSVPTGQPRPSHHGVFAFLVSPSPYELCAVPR
Method in brief: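 Read-out is luminescence from luciferin formed by CYP2D6 turnover of a proluciferin substrate, recorded as relative luminescence units. Reactions ran 1 h at room temperature after NADPH regeneration solution was added.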

[15] = molecular target: Cytochrome P450 2C19 (Homo sapiens) (UniProt P33261); assay: Cytochrome P450 Family 2 Subfamily C Member 19 (CYP2C19) small molecule antagonists: luciferase reporter qHTS assay (AID 1671197); note: series mostly up to about 120 µM; nearly all actives have a fitted effect of over 65% in size
Chain of Cytochrome P450 2C19 (Homo sapiens) (P33261 whole entry, looked up): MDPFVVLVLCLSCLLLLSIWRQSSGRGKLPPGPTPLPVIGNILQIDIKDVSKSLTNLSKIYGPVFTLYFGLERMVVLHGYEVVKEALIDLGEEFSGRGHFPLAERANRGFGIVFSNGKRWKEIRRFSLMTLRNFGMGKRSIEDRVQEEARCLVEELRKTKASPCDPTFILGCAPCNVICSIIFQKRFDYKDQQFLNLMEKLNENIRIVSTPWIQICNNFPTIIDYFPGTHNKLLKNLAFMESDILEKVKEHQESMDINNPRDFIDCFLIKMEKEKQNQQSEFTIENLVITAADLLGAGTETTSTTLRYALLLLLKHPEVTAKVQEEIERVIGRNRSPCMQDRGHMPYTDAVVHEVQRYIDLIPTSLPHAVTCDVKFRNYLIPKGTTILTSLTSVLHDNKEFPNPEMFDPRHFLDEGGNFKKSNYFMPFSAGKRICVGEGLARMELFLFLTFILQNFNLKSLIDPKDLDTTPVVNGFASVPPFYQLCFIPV
Method in brief: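 P450-Glo CYP2C19 system: enzyme-substrate mix with compound 10 min at room temperature, then NADPH regeneration solution, 1 h at 37C. Proluciferin-to-luciferin conversion detected by luminescence after 20 min with detection reagent; ketoconazole as positive control.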

[16] = molecular target: Thyrotropin-releasing hormone receptor (Homo sapiens) (UniProt P34981); assay: qHTS assay to identify small molecule antagonists of the thyrotropin-releasing hormone receptor (TRHR) signaling pathway (AID 1346877; active = well fitted inhibition curve with a large enough effect in the repeat runs, not every such curve was filed as active; note: series mostly up to about 51 µM)
Chain of Thyrotropin-releasing hormone receptor (Homo sapiens) (P34981 whole entry, looked up): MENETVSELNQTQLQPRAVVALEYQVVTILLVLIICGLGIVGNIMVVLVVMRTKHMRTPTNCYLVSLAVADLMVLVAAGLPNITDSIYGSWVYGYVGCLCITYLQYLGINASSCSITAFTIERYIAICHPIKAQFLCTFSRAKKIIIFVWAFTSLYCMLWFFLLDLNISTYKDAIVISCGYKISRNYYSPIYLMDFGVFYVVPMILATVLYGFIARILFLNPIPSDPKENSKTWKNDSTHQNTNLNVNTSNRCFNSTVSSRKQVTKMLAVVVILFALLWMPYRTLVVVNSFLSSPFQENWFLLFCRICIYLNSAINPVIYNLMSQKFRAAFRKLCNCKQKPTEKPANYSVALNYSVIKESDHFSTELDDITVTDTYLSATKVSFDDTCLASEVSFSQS
Method in brief: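 Intracellular calcium fluorescence, read kinetically every second over 3 min, reports TRH-evoked signalling in HEK293 cells carrying TRHR. Test compounds were added 5 min ahead of a 1 nM TRH challenge.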

[17] = molecular target: Thyrotropin-releasing hormone receptor (Homo sapiens) (UniProt P34981); assay: qHTS assay to identify small molecule agonists of the thyrotropin-releasing hormone receptor (TRHR) signaling pathway (AID 1346891; calls by dose curve;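 note: HEK293 cells expressing TRHR with calcium dye readout; series mostly up to about 58 µM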)
Method in brief: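 Cells: TRHR-Hek293, seeded and incubated 18 h. Dye loading: 2 h at 37 °C. Compound added from DMSO stock by pin tool. Read-out: kinetic calcium fluorescence over 3 min.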

[18] = molecular target: Nuclear receptor subfamily 1 group I member 2 (Rattus norvegicus) (UniProt Q9R1A7); assay: Rat pregnane X receptor (rPXR) activation by small molecules, qHTS assay (AID 1346983); conditions: rPXR luciferase reporter cells, One-Glo luminescence, 24 h; hits give high values; note: nearly all actives have a fitted effect of over 20% in size
Chain of Nuclear receptor subfamily 1 group I member 2 (Rattus norvegicus) (Q9R1A7 whole entry, looked up): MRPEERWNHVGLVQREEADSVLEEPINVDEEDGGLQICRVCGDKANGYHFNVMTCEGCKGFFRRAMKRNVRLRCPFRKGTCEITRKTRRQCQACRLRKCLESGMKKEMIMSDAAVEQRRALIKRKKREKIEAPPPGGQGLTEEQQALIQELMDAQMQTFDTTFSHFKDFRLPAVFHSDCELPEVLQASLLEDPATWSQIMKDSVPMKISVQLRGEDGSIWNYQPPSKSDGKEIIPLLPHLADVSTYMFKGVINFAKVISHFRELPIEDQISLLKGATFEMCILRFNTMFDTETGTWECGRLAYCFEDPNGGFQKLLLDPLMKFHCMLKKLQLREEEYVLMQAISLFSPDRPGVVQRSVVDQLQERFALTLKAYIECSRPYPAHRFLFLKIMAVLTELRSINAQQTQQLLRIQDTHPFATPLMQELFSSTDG
Method in brief: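 Luminescent readout (One-Glo luciferase, 30 min room temperature) followed 24 hr compound treatment at 37 C of rPXR cells plated 2,000 per well and preincubated 5hr; qHTS format with compounds delivered in DMSO.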

[19] = molecular target: Nuclear receptor subfamily 1 group I member 2 (Homo sapiens) (UniProt O75469); assay: CYP3A4 induction through human pregnane X receptor (PXR) by small molecules, qHTS assay (AID 1346984); note: nearly all actives have a fitted effect of over 40% in size
Method in brief: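 Luminescence readout: luciferase signal after One-Glo (30 min, room temperature), following 3 h at 37C with 3uM final Luciferin-IPA P450 substrate. Cells were DPX-2 (HepG2, PXR/CYP3A4-luc co-transfected) dosed for 24 h.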

[20] = molecular target: Nuclear receptor subfamily 1 group I member 2 (Homo sapiens) (UniProt O75469); assay: Human pregnane X receptor (PXR) activation by small molecules, qHTS assay (AID 1346985); note: nearly all actives have a fitted effect of over 40% in size
Method in brief: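 DPX-2 cells (HepG2 co-transfected with a PXR response element and a CYP3A4-promoter luciferase construct) were seeded at 2,000 per well, rested 5 hr at 37C, then exposed to DMSO-dissolved compounds for 24 hr. Activation was read as luciferase luminescence.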
% is set by controls: 0 for no effect and ±100 for the full control effect.

CN1CCN(CC(=O)N2c3ccccc3C(=O)Nc3cccnc32)CC1
inactive: activation [1] -0.718% [at 8.39 µM] | activity change, negative = inhibition [2] 9.85% [at 8.39 µM] | activity change, negative = cytotoxicity [3] 1.84% [at 8.39 µM] | activity change, negative = cytotoxicity [4] -2.12% [at 8.39 µM] | viability change, negative = cytotoxic [5] -11.9% [at 6.97 µM] | activity change, negative = cytotoxicity [6] -15% [at 6.97 µM] | activation [7] -0.857% [at 6.97 µM] | activity change, negative = cytotoxicity [8] 5.67% [at 8.39 µM] | caspase activation [9] -1.35% [at 8.39 µM] | activity change, negative = cytotoxicity [10] 7.7% [at 8.39 µM] | caspase-3/7 activation [11] 0.448% [at 8.39 µM] | activity change, negative = cytotoxicity [12] -1.47% [at 8.39 µM] | activation [13] -11.1% [at 8.39 µM] | activity change, negative = inhibition [14] -4.49% [at 10.5 µM] | activity change, negative = inhibition [15] 8.9% [at 10.5 µM]

O=C1c2ccccc2C(=O)N1CCl
inactive: Potency [1] | Potency [2] | Potency [3] | Potency [4] | outcome [5] | outcome [6] | outcome [16] | outcome [17] | Potency [8] | Potency [9] | Potency [10] | outcome [11] | Potency [12] | Potency [13] | Potency [15]

Cc1cc(Cl)c(C)cc1Cl
inactive: Potency [1] | Potency [2] | Potency [3] | Potency [4] | outcome [5] | outcome [6] | outcome [7] | Potency [8] | Potency [10] | outcome [11] | Potency [12] | Potency [13] | Potency [14] | Potency [15]

CCn1ccc(NS(=O)(=O)c2ccc(N)cc2)nc1=O
inactive: Potency [1] | Potency [2] | Potency [3] | Potency [4] | outcome [5] | outcome [6] | outcome [7] | Potency [8] | Potency [9] | Potency [10] | outcome [11] | Potency [12] | Potency [13] | Potency [14] | Potency [15]

CC[C@H](C)C(=O)O[C@H]1C[C@H](O)C=C2C=C[C@H](C)[C@H](CC[C@@H](O)C[C@@H](O)CC(=O)O)[C@H]21
inactive: Potency [1] | Potency [2] | Potency [3] | Potency [4] | outcome [5] | outcome [6] | outcome [7] | Potency [8] | Potency [9] | Potency [10] | outcome [11] | Potency [12] | Potency [13] | max activation [18] -0.271% | Potency [19] | Potency [20] | Potency [14] | Potency [15]

Cc1ccc2ccc(Cl)cc2n1
inactive: Potency [1] | Potency [2] | Potency [3] | Potency [4] | outcome [5] | outcome [6] | outcome [7] | Potency [8] | Potency [9] | Potency [10] | outcome [11] | Potency [12] | Potency [13] | Potency [14] | Potency [15]

O=C1c2ccccc2C(=O)C1c1ccccc1
inactive: Potency [1] | Potency [2] | Potency [3] | Potency [4] | outcome [5] | outcome [6] | outcome [17] | Potency [8] | Potency [9] | Potency [10] | outcome [11] | Potency [12] | Potency [13] | max activation [18] -1.16% | Potency [19] | Potency [20] | Potency [14]
